Data: PubChem BioAssay (NCI)
The panel holds about 79,000 compounds, 15% with a hit somewhere; the sample as a whole holds those more often. A number with no mark means an inactive call. The source made the active and inactive calls. Rule as the data show it: active = growth inhibition above about 70%; inactive = the rest.

Experiments:
[1] = NCI Yeast Anticancer Drug Screen. Data for the rad50 strain (AID 155);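 also: 0% = growth of vehicle-only cultures of the same strain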; conditions: S. cerevisiae rad50 strain growth inhibition, hits give high values
In short: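 Yeast carrying a defined DNA repair defect were exposed to test compounds, and growth was compared with vehicle-treated controls to give percent inhibition.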

[2] = NCI Yeast Anticancer Drug Screen. Data for the mec2-1 strain (AID 157); conditions: S. cerevisiae mec2-1 strain, hits give high values
In short: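 Each compound was tested on mec2-1 yeast, a strain altered in DNA damage repair or cell cycle control. Growth inhibition is reported relative to vehicle.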

[3] = NCI Yeast Anticancer Drug Screen. Data for the sgs1 mgt1 strain (AID 161);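 also: 0% = growth of cultures given vehicle only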; conditions: S. cerevisiae sgs1 mgt1 strain, hits give high values
In short: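 Mutant yeast exposed to compound; growth scored against vehicle-only wells.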

[4] = NCI Yeast Anticancer Drug Screen. Data for the cln2 rad14 strain (AID 165);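 also: 0% = growth equal to vehicle treated cultures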; conditions: S. cerevisiae cln2 rad14 strain, hits give high values
In short: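 Test compounds were added to cln2 rad14 yeast cultures; inhibition of growth was then determined by comparison with vehicle treatment.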

[5] = NCI Yeast Anticancer Drug Screen. Data for the bub3 strain (AID 167); conditions: S. cerevisiae bub3 mutant strain, hits give high values
In short: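 Compounds were applied to a genetically altered yeast strain carrying a cell-cycle control defect. Growth inhibition was scored against vehicle-treated controls.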

[6] = NCI Yeast Anticancer Drug Screen. Data for the mlh1 rad18 strain (AID 175); conditions: S. cerevisiae mlh1 rad18 strain growth inhibition, hits give high values
In short: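 Inhibition values reflect reduced growth of mutant yeast versus vehicle-treated controls following compound exposure; the mutations affect DNA damage repair.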

[7] = at 5.0 µM (retest, dose inferred, filed as 0.5)
[8] = at 50.0 µM (retest, dose inferred, filed as 5.0)

Structure (SMILES) | growth inhibition [1, 7] | growth inhibition [1, 8] | growth inhibition ([1]; at 50.0 µM) | growth inhibition [2, 7] | growth inhibition [2, 8] | growth inhibition ([2]; at 50.0 µM) | growth inhibition [3, 7] | growth inhibition [3, 8] | growth inhibition ([3]; at 50.0 µM) | growth inhibition [4, 7] | growth inhibition [4, 8] | growth inhibition ([4]; at 50.0 µM) | growth inhibition [5, 7] | growth inhibition [5, 8] | growth inhibition ([5]; at 50.0 µM) | growth inhibition [6, 7] | growth inhibition [6, 8] | growth inhibition ([6]; at 50.0 µM)
Cc1ccc2c(c1)-c1c(c3c(c4c1-c1cc(C)ccc1CC4)C(=O)OC3=O)CC2 | 14% | 72% (active) | 43.9% | 10% | 43% | 16.7% | 2% | 59% | 12.2% | 14% | 41% | 3.45% | 4% | 47% | 7.65% | 9% | 56% | 36.5%
O=C(Nc1ccccc1)OCCN=c1c2ccccc2ccc2ccccc12 | 6% | 84% (active) | 84% (active) | -1% | 71% (active) | 90.5% (active) | 7% | 48% | 88.2% (active) | -15% | 68% | 82.7% (active) | 5% | 78% (active) | 90% (active) | 5% | 92% (active) | 87.2% (active)
COc1ccc2c(c1)CCCN2S(=O)(=O)c1ccc(N)cc1 | -1% | 18% | 45.5% | -3% | 5% | 27.1% | -2% | 16% | 36.8% | 0% | 13% | -6.65% | 3% | 49% | 32.2% | -2% | 12% | 47%
CC(C)C1=C(O)C2=C(C(=O)C1=O)C1(C)CCCC(C)(C)C1C(O)C2OC=O (configuration not stated) | 91% (active) | 95% (active) | 92.2% (active) | 100% (active) | 100% (active) | 93.7% (active) | 99% (active) | 100% (active) | 93.5% (active) | 81% (active) | 99% (active) | 92% (active) | 100% (active) | 100% (active) | 92.5% (active) | 98% (active) | 99% (active) | 87.5% (active)
CN(C)C(=S)/N=c1\sn(C)/c(=N\C(=S)N(C)C)n1C | -30% | -14% | -0.5% | -11% | -11% | -5.9% | 5% | 7% | -5.6% | -27% | -36% | -75.8% | -13% | -17% | 0.6% | -7% | -8% | 19.8%
CCCCC(CC)CN1C(=O)C2C3C=CC(C3)C2C1=O (configuration not stated) | -15% | -20% | 32.5% | -9% | -20% | 19.1% | -2% | -9% | 39.2% | 28% | -49% | -4.45% | 3% | -26% | 39.1% | -6% | -15% | 7.15%
CCOC(=O)C1=C(Nc2ccc(Br)cc2)OC/C1=N\NC(=O)c1ccccc1O | 11% | 11% | 50.6% | -16% | -16% | 53.5% | 7% | 7% | 71.6% (active) | 4% | 4% | 25.7% | 1% | 1% | 66.8% | 5% | 5% | 67%
CCCCCCCCCCCCCCCCCCNCCCCCCCCCCCCCCCC | 6% | 3% | 52.7% | -1% | 8% | 38.5% | 5% | 0% | 49.9% | -1% | 2% | 75% (active) | -5% | 3% | 69.2% | 4% | 6% | 45.8%
COc1ccc2c(c1)N=C(N)n1c(nc3ccccc31)S2 | -1% | 51% | 60.6% | -6% | 42% | 54.6% | -10% | 83% (active) | 74.3% (active) | -33% | 34% | 36.1% | -37% | 36% | 69.7% | -14% | 57% | 56.8%
